Laboratory results as given in PubChem BioAssay AID686978 (National Center for Advancing Translational Sciences (NCATS), 2013).
The campaign covered roughly 420,000 compounds. About 64,000 (15%) were called active. About 27% were inconclusive and are not listed. Not all results are given here. Values without a mark were called inactive. Calls follow the shape of the dose curve; as a rule, active = well fitted inhibition curve with a large enough effect; inconclusive = small, poorly fitted or top-dose-only effect; inactive = flat fitted curve, though single readings scatter.

Assay: qHTS for Inhibitors of human tyrosyl-DNA phosphodiesterase 1 (TDP1): qHTS in cells in absence of CPT; also: nearly all actives have a fitted effect of over 55% in size
Settings: DT40 Tdp1-/- hTDP1 cells, no CPT, ATP luminescence, 48 h; activity change, negative = growth inhibition: at 46.2 µM (top of the series)
Outline: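 Readout: luminescence from CellTiter-Glo after 30 min in the dark at RT. Cells: DT40 Tdp1-/- with stable hTDP1, 400/well. Exposure: compounds alone, ≥48 hr, 37 °C.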
% is scaled to controls: 0 for no effect and ±100 for the full control effect; potency is read from the fitted curve at half-maximal effect.

SMILES | activity change, negative = growth inhibition | Potency
Cc1ccc(CSc2nnc(-c3cnccn3)n2C)cc1 | -21.9% | 
Cc1ccc(C)c2sc(NC(=O)c3ccc(S(=O)(=O)N4CCCC4)cc3)nc12 |  | 29.1 µM (active)
COc1cccc(C(=O)N2CCC(n3nccc3NC(=O)C3CCOC3)CC2)c1 (stereo not given) | 3.75% | 
Cc1cc(C)c(-c2csc(NC(=O)CCCc3nc4ccccc4c(=O)[nH]3)n2)c(C)c1 |  | 8.2 µM (active)
Cc1nn(CC(=O)Nc2ccc(F)cc2)c(=O)c2ccccc12 | 1% | 
O=C(COC(=O)COc1cc(Cl)c(Cl)cc1Cl)NC1CC1 | -14.5% | 
O=C(COC(=O)Cc1ccc([N+](=O)[O-])cc1)NC1CCCCCC1 | 21.9% | 
CN(C)CCN(C(=O)C1CCCCC1)c1nc2cc3c(cc2s1)OCO3 | -3.74% | 
CCOC(=O)c1[nH]c(C)c(CCC(=O)NCc2ccccc2C)c1C | -8.09% | 
O=C(Nc1ccc2nc(SCCOc3ccccc3)sc2c1)c1ccco1 |  | 23.1 µM (active)
O=C(CSc1ccc(-c2ccco2)nn1)Nc1cccc(F)c1 |  | 20.6 µM (active)
O=C(CCn1c(SCC(=O)c2ccccc2)nc2ccccc2c1=O)NCc1ccc(F)cc1 | -5.7% | 
CC1CCc2c(sc(NC(=O)c3ccc(Cn4cc(Br)cn4)o3)c2C(N)=O)C1 (stereo not given) | -20.8% | 
C=CCSc1nnc(Cn2c(=O)sc3ccccc32)n1C | 10.5% | 
CC(=O)N/C(=C\c1ccccc1)C(=O)OC(C)C(=O)N(C)c1ccccc1 (stereo not given) | -23.1% | 
C[C@H](CO)N1C[C@H](C)[C@H](CN(C)C(=O)Nc2ccc3c(c2)OCO3)Oc2ncc(Br)cc2C1=O | -3.88% | 
Cc1ccccc1C(=O)Nc1ccccc1Sc1ccccc1 | -4.96% | 
CCCCNC(=O)C1(c2ccc(OC)cc2)CCOCC1 | 5.04% | 
CC(OC(=O)c1ccc2ccccc2n1)C(=O)c1ccccc1 (stereo not given) | 12.4% | 
c1csc(-c2nnc(COc3ccc4c(c3)OCO4)o2)c1 | 0.933% | 

SMILES | activity change, negative = growth inhibition | Potency
CC(C)(C)C(=O)Nc1ccc(C(=O)N/N=C/c2ccccc2OC(=O)c2ccc(Cl)cc2Cl)cc1 |  | 11.6 µM (active)
O=C(c1ccccc1Cl)N(Cc1ccccc1F)N1C(=O)CCCC1=O | 1.49% | 
CCCCN(C(=O)/C=C/c1ccco1)c1c(N)n(CC(C)C)c(=O)[nH]c1=O | -3.29% | 
CN1CCC(N(C)S(=O)(=O)c2ccc(NC(=O)c3cccc(C#N)c3)cc2)CC1 | -0.0488% | 
COc1cc(C2C(C(=O)c3sc(C)nc3C)=C(O)C(=O)N2CCN(C)C)cc(OC)c1OC (stereo not given) | 9.07% | 
CC1CCN(S(=O)(=O)c2ccc(S(=O)(=O)NCc3ccco3)cc2)CC1 | -18.4% | 
O=P(O)(O)OC[C@H](O)CO | -1.46% | 
COC(=O)C1=C(NC(=O)C(C)(C)C)CCS1 | -2.33% | 
Cc1c(C(=O)Nc2cccc(-c3nnc4n3CCCCC4)c2)oc2ccccc12 |  | 16.4 µM (active)
CC(C)C(C)(C#N)NC(=O)CSc1nncn1-c1ccccc1 (stereo not given) | -26.6% | 
O=C(CNCc1ccco1)Nc1cc(S(=O)(=O)N2CCOCC2)ccc1N1CCCC1 | -0.457% | 
O=C(CSCc1ccc(Cl)cc1)N1CCCCC1 |  | 16.4 µM (active)
NC(=O)c1ccc(-c2csnn2)cc1 | -0.292% | 
Cn1c2c(c(=O)n(C)c1=O)CN(Cc1ccco1)CN2 | 4.5% | 
Cc1cc(C)cc(OCC(=O)Nc2cc(NC(=O)COc3cc(C)cc(C)c3)cc(C(=O)O)c2)c1 | -27.8% | 
Cc1nc2ccc(NC(=O)c3cccc(S(=O)(=O)N4CCOCC4)c3)cc2s1 |  | 20.6 µM (active)
O=C(Nc1cccc(F)c1)c1cc(-c2ccco2)nc2ccccc12 | -5.25% | 
O=C(NCCC1CCCCN1S(=O)(=O)c1ccc(Cl)cc1)C(=O)NCc1ccco1 (stereo not given) |  | 14.6 µM (active)
COc1ccccc1N1CCN(Cc2nnnn2CCc2ccccc2)CC1 | -21.4% | 
Cc1ccc(S(=O)(=O)NC2CCCCCC2)cc1C(N)=O | -16.7% | 

SMILES | activity change, negative = growth inhibition | Potency
COc1cccc(-n2ccn(CC(=O)NCc3ccc(C)cc3)c(=O)c2=O)c1 | -24% | 
CC(C)CC(CC(C)C)=NNC(=O)c1ccc(CSc2nncn2C)cc1 | 3% | 
CCCCNC(=O)CSc1nc2cc3c(cc2c(=O)n1CCCCCC(=O)NCc1ccc2c(c1)OCO2)OCO3 | -7% | 
Cc1sc2nc(-c3ccccc3F)oc(=O)c2c1C | 1.12% | 
COc1ccc(S(=O)(=O)N(CC(=O)N/N=C/c2ccc(C(=O)O)cc2)Cc2ccccc2)cc1OC | 3% | 
COc1cnn(-c2ccc([N+](=O)[O-])cc2)c(=O)c1Cl | -25.3% | 
CCOC(=O)c1cccc(NC(=O)C2CCCN(S(=O)(=O)c3cnc[nH]3)C2)c1 (stereo not given) | 1% | 
Cc1csc(/N=C/N(C)C)c1C#N | -18% | 
CC(=O)c1cccc(NC(=O)c2cc(C)nn2-c2ccccc2)c1 | -28.1% | 
CC1=CC(=O)C=CC1(C)C(Cl)(Cl)Cl (stereo not given) | -24% | 
COc1cc(NS(=O)(=O)c2ccc(NC(=S)NC(=O)c3ccc(Br)cc3)cc2)ncn1 | -27.4% | 
Cc1ccc(NC(=O)CS(=O)CC(=O)N(c2ccccc2)C(C)C(=O)NC2CCCC2)cc1 (stereo not given) | -18.9% | 
CCC(C)Sc1nnc(-c2c[nH]c3ccccc23)n1CCOC (stereo not given) | -25.8% | 
CC(C(=O)N(C)CC(=O)Nc1ccccc1C(F)(F)F)N1C(=O)c2ccccc2C1=O (stereo not given) | -26.8% | 
COc1ccccc1OCC(=O)OCc1cc(-c2ccco2)on1 | -9.05% | 
Cc1cc(C)c(NC(=O)Cn2c(SCC(=O)NCc3ccccc3)nc3ccccc32)c(C)c1 |  | 18.4 µM (active)
CC(=O)Nc1ccc(NC(=O)CSc2nnc3c4cc(Br)ccc4n(C)c3n2)cc1 | -18.7% | 
OCCC1CN(Cc2cccc(O)c2)CCN1CCc1ccccc1 (stereo not given) | -27% | 
O=C(OCC(O)C(O)COC(=O)c1ccccc1)c1ccccc1 (stereo not given) | -8.97% | 
COc1ccc(C(=O)NNC(=S)NC(=O)c2ccccc2)cc1 |  | 16.4 µM (active)
